# Compound activity deposited in PubChem BioAssay by National Center for Advancing Translational Sciences (NCATS).
# FLuc modulator: inhibits or activates purified firefly luciferase, miR-21 counter-screen | purified FLuc, Km substrates, luminescence inhibition | Potency, µM (highest dose often 57.5 µM), usual class: inhibitors | hit rate 6.9% among 360,000; also: nearly all actives have a fitted effect of over 55% in size
# Target sequence (P08659 whole entry, looked up): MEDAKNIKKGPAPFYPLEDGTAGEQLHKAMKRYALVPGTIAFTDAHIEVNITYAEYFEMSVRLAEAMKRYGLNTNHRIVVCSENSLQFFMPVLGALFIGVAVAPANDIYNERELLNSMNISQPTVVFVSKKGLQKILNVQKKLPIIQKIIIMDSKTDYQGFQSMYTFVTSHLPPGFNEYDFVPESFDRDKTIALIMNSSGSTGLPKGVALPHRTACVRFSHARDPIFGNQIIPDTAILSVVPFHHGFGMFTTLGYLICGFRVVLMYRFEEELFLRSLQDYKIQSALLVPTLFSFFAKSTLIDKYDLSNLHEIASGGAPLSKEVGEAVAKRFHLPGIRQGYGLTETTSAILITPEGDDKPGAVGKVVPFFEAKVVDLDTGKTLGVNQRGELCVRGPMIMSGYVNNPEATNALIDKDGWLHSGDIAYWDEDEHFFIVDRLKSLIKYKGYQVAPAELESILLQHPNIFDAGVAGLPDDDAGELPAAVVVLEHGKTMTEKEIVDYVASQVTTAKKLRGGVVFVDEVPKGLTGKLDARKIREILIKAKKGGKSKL
#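 Biochemical qHTS of compounds, final roughly 60 µM downward over six points, against 10 nM purified firefly luciferase using Km concentrations of substrates (10 uM D-luciferin, 10 uM ATP) in Tris acetate pH 7.5 buffer; luminescence output.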
# NPC1 promoter act: activators of NPC1 promoter. Potency, µM (titrated, usually from 9.22 µM), actives largely listed as activators. hit rate 2.4% among 320,000. AID 485313. Huh7 NPC1 promoter luciferase reporter, 24 h; also: nearly all actives have a fitted effect of over 60% in size
#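 Readout is luciferase luminescence, reflecting NPC1 promoter activation in stably transfected Huh7 cells after 24 h compound exposure at 37 °C in reduced-serum medium with 10% FBS.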
# SMN2 splice enh: increases expression of the SMN2 splice variant; HEK293 SMN2-luciferase splicing reporter, luminescence, 30-36 h; Potency, µM (highest dose often 46.1 µM), actives largely listed as activators; hit rate 2.8% among 210,000; also: nearly all actives have a fitted effect of over 55% in size
#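 qHTS luciferase splicing reporter: luminescence rises when SMN2 exon 7 is included in transfected HEK293 cells. Compound exposure lasted 30-36 h at 37C, with 4.5 mM final sodium butyrate as control, followed by a ONE-Glo read.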
# ELG1 genotox: genotoxicity induction in ELG1-luciferase HEK293T cells. HEK293T ELG1-luciferase reporter, luminescence, 16 h. Potency, µM (doses to about 46 µM), actives largely listed as activators. hit rate 1.3% among 330,000. AID 504466; also: nearly all actives have a fitted effect of over 60% in size
#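 Reporter readout depends on ELG1 protein level, which increases with genetic stress. After 16 hr compound exposure at 37 °C, luciferase activity was quantified using ONE-Glo.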
# Rab9 promoter act: activators of Rab9 promoter. Huh7 Rab9 promoter-luciferase reporter, luminescence, 24 h. Potency, µM (top dose mostly 9.22 µM), usual class: activators. hit rate 2.8% among 320,000. AID 485297; also: nearly all actives have a fitted effect of over 60% in size
#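 Rab9 promoter-driven luciferase in stably transfected Huh7 cells; 1500 cells/well rested 2 h, exposed to compound in DMSO for 24 h at 37 °C, 5% CO2. Luminescence read 10 min after adding luciferase reagent at ambient temperature.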
# Numbers stand for hits; 0 = inactive; ? = inconclusive; - = not tested or not shown. Compounds with a hit are over-represented: about 7.5% of the library has one in this group of screens. Calls follow the shape of the dose curve; as a rule, active = well fitted curve in the direction sought with a large enough effect; inconclusive = small, poorly fitted or top-dose-only effect, or another doubt; inactive = no such curve, though single readings can be large; an effect the other way counts as inactive or inconclusive.
SMILES,FLuc modulator,NPC1 promoter act,SMN2 splice enh,ELG1 genotox,Rab9 promoter act
O=C(CN1CCCN(Cc2cccc(Cl)c2)S1(=O)=O)Nc1ccc2c(c1)OCCO2,0,-,-,-,-
O=C(Nc1cc2nn(-c3ccccc3)nc2cc1Cl)c1ccco1,?,4µM,11µM,9.2µM,3.5µM
N#C/C(=C\c1ccc(OCc2ccc(C(=O)O)cc2)cc1)C(=O)NCc1ccccc1,0,0,-,0,0
Cc1cccc(NC(=S)NNC(=O)c2csc(C(C)C)c2)c1,5.4µM,2.5µM,11µM,0,1.8µM
Cn1cccc1/C=C1\SC(=S)N(NC(=O)c2ccccc2)C1=O,0,0,0,0,0
Cc1ccc(-n2ncc3c(N4CCC(Cc5ccccc5)CC4)ncnc32)cc1C,0,-,-,-,-
Cc1cc(C)cc(NC(=O)c2cc(Cl)sc2Cl)c1,?,0,0,0,0
Cc1ccc(N(CC(=O)NCc2ccccc2)C(=O)CCC(=O)Nc2ccccn2)c(C)c1,0,0,-,0,0
CCCn1nnnc1SCC(=O)c1ccc2c(c1)OCCO2,12µM,?,0,?,?
O=C(Nc1ccc2c(c1)nc1n2CCOC1)c1ccco1,13µM,1.3µM,?,?,4µM
O=C(O)CCn1cc(C2CC(c3ccccc3)=NN2c2ccccc2)c(-c2ccccc2)n1 (stereo not given),19µM,0,0,0,0
Cc1nn(C(C)C(=O)NCc2cccc(F)c2)c(=O)c2c1sc1ccccc12 (stereo not given),11µM,-,-,-,-
Cc1ccc(NC(=O)CCC(=O)N2Cc3ccccc3Oc3ncccc32)cc1,0,-,-,-,-
Cc1ccc(-c2nn(CC(=O)NC3CCCC3)c3c2cnc2ccccc23)cc1,0,-,-,-,-
C/C(=N\OCc1ccc(C#N)cc1)c1ccccc1,11µM,?,16µM,18µM,3.2µM
CC(C)c1ccc(NC2=NCC(=O)N2Cc2cccs2)cc1,?,0,0,?,0
Cc1ccc(Cn2nc(C)cc2C(=O)Nc2ccc(Cl)cc2)cc1,?,0,-,0,0
CCCn1c(/N=C/c2ccc3c(c2)OCO3)nc2ccccc21,4.8µM,0,0,0,0
O=C(CSCC(=O)Nc1nc(-c2ccc3c(c2)OCO3)cs1)Nc1nccs1,?,0,-,0,0
CCNC(=O)C1CCCN1S(=O)(=O)c1ccc2ccccc2c1 (stereo not given),0,0,-,0,0
O=C(Nc1nc(-c2ccc3c(c2)OCO3)cs1)C1CC1,12µM,?,11µM,16µM,3.5µM
COCCn1c(C)cc(C(=O)Cn2nc(C(=O)O)c3ccccc3c2=O)c1C,1.2µM,0,0,8.2µM,?
COCCNC(=O)c1ccc(Cl)c(Cl)c1,0,0,0,0,0
CCc1ccc(NC(=O)c2cnc3n(c2=O)CCS3)cc1,9.5µM,0,0,9.2µM,4µM
CC(NS(=O)(=O)c1ccc(Cl)c(Cl)c1)C(=O)Nc1cccnc1 (stereo not given),-,-,-,0,-
SMILES,FLuc modulator,NPC1 promoter act,SMN2 splice enh,ELG1 genotox,Rab9 promoter act
CCCC(=O)Nc1nc(-c2ccc(Cl)s2)cs1,?,?,0,0,?
O=C1C2C3C=CC(C3)C2C(=O)N1c1ccc(-c2nc3ccccc3o2)cc1 (stereo not given),2.7µM,1.4µM,13µM,1.8µM,1.4µM
COc1ccc(NC(=O)c2cc(CC(C)C)on2)cc1OC,?,0,0,21µM,0
N#C/C(=C\c1ccc(F)cc1)C(=O)Nc1ccccn1,12µM,0,-,0,0
O=C(CN1C(=O)c2ccccc2S1(=O)=O)c1ccc(O)c(O)c1,0,0,-,0,?
CCN(c1ccccc1)S(=O)(=O)c1nnc(NC(=O)c2cccs2)s1,0.34µM,-,-,-,-
COc1ccc(NC(=O)N2CCCC2C(=O)Nc2ccc(C)c(Cl)c2)cc1 (stereo not given),0,0,0,0,0
CCn1nc(NC(=O)C2CCCO2)c2cc3cc(C)ccc3nc21 (stereo not given),17µM,0,?,0,?
CCOC(=O)CSC1=NC(=O)/C(=C\c2ccc(OC(C)=O)cc2)S1,19µM,0,0,?,0
COCCN(C(=O)CSc1n[nH]c(-c2ccc(OC)cc2)n1)c1c(N)n(Cc2ccccc2)c(=O)[nH]c1=O,?,0,-,0,0
COc1ccc(/C=C2\SC(=O)N(CCNC(=O)C3CSC4(C)CCC(=O)N34)C2=O)cc1 (stereo not given),17µM,0,-,0,0
CCc1nnc(NC(=O)C=C(C)C)s1,?,?,10µM,?,?
COc1cccc2cc(-c3nc(-c4cccs4)no3)c(=O)oc12,0.076µM,-,0,-,-
O=C(N/N=C/c1sc(=O)n(Cc2ccc(Br)cc2)c1Cl)c1ccco1,0,0,-,0,0
O=C(Nc1ccc2oc(=O)ccc2c1)c1ccc2ccccc2c1,9.5µM,?,-,0,?
CN1CCN(C(=O)CSc2nc(-c3ccncc3)ccc2C#N)CC1,0,0,0,0,0
Cc1ccc(CNC(=O)c2coc(=O)c3ccccc23)o1,0,0,0,0,0
Cc1ccc(NC(=O)c2ccc3c(c2)C(=O)N(c2ccccc2C)C3=O)nc1,?,0,-,0,0
COc1ccc2nc(SCc3ccccc3C)nc(C)c2c1,?,?,22.4µM,?,?
CC(=O)Nc1cccc(C(=O)N/N=C/c2c[nH]c3ccccc23)c1,15.1µM,0,-,0,0
O=C(c1ccc(COc2ccccc2[N+](=O)[O-])o1)N1CCCCC1,?,0,0,0,0
O=C(Cc1ccc(-c2ccccc2)cc1)Nc1ncccc1O,15µM,?,-,?,?
COC(=O)c1ccc(CSc2nnc(Nc3cccc(OC)c3)s2)o1,?,0,0,0,0
CC(OC(=O)CN1C(=O)NC(C)(C)C1=O)C(=O)c1ccccc1 (stereo not given),0,0,0,0,0
COc1ccc(CC(=O)N2CCC(c3ccccc3)C2)cc1 (stereo not given),?,0,0,?,?
SMILES,FLuc modulator,NPC1 promoter act,SMN2 splice enh,ELG1 genotox,Rab9 promoter act
CCN(C(=O)CN1C(=S)NC(C)(C)CC1C)c1ccc(C)c(C)c1 (stereo not given),0,0,0,0,0
CCc1ccc(Nc2nnc(SCC(=O)N(C)C3CCS(=O)(=O)C3)s2)cc1 (stereo not given),0.43µM,3.5µM,-,?,?
Cc1cccc(-c2nnn(Cc3nnc(NC(=O)c4ccccc4)s3)n2)c1,0,0,0,0,0
CC1C(O)=C(c2nc3ccccc3[nH]2)C(=N)N1c1ccccc1 (stereo not given),17µM,0,0,?,0
CCN1CCc2c(sc(NC(=O)c3cc4ccccc4cc3OC)c2C(N)=O)C1,9.5µM,0,-,0,0
C=CCn1c(-c2cc(-c3ccc(C)cc3)nc3ccccc23)n[nH]c1=S,11µM,0,0,0,0
O=C(Nc1nc(-c2cccs2)cs1)c1ccc(S(=O)(=O)N2CCCCC2)cc1,0,0,0,0,0
Cc1ccc(C)c(N2CCN(c3ncnc4c3nc3n4CCCCC3)CC2)c1,0,-,-,-,-
N#CCCN/N=C(\Cc1nc2ccccc2[nH]1)c1ccccc1,?,0,0,0,0
O=C(CSc1nc2ccccc2[nH]1)Nc1ccc(F)cc1,0,0,0,0,0
CC(CC(=O)Nc1ccc2c(c1)OCCO2)c1ccccc1 (stereo not given),?,?,11µM,?,?
Cc1cc(C=C2C(=O)c3ccccc3C2=O)c(C)n1-c1ccccc1,0.12µM,0,0,?,0
O=C(CC1Oc2ccccc2NC1=O)NCCCN1CCOCC1 (stereo not given),0,0,0,0,0
